# Assay results: PubChem BioAssay AID651784 (National Center for Advancing Translational Sciences (NCATS), 2012)
# Results filed as inconclusive are left out. Calls of active or inactive are those of the source. The call rests on the fitted dose curve; in most records, active means well fitted inhibition curve with a large enough effect; inconclusive means small, poorly fitted or top-dose-only effect; inactive means no such curve, though single readings can be large or run the other way.
# Test: Acumen qHTS Assay for Inhibitors of the mTORC1 Signaling Pathway in MEF (Tsc2-/-, p53-/-) Cells: Hit Validation;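 further: phospho-rpS6 Ser235/236 immunofluorescence normalized to propidium iodide cell count; nearly all actives have a fitted effect of over 65% in size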;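 on activity change, negative = inhibition: cells exposed to compound for 24 hours; plate controls were DMSO for no effect and 7.5 nM rapamycin control for full effect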
# Settings: Acumen imaging; activity change, negative = inhibition: at 37.3 µM (top of the series)
# Potency means the concentration at half of the fitted maximal effect.
SMILES,"activity change, negative = inhibition",Potency
CCCCC1CCC(C(=O)N2CC(=O)Nc3ccc(Cl)cc3C2c2ccc(F)cc2)CC1 (stereo not drawn),-41.1%,
COc1ccc(CNC(=O)C2CCN(c3nc4ccc(C)cc4[nH]3)CC2)cc1,22.4%,
CCN(C(=O)C(NS(=O)(=O)c1ccc(Br)s1)c1ccccc1)c1ccc(C)c(C)c1 (stereo not drawn),-46.3%,
CS(=O)(=O)N(CC(=O)NCCc1ccccc1)c1cc(C(F)(F)F)ccc1Cl,30.3%,
CCC1CN(C(=O)NCc2ccc(F)cc2)c2cc(C)ccc2O1 (stereo not drawn),0.784%,
Cc1ccc(-c2nnn(CC(=O)N(CC(=O)NCCC(C)C)c3ccc(F)cc3)n2)cc1,20.3%,
Cc1ccccc1CN1C(=O)C(O)(CC(=O)c2ccccc2)c2cc(Cl)ccc21 (stereo not drawn),-65.2%,
CCOc1ccc(NC(=O)CSc2oc(-c3ccc(F)cc3)nc2S(=O)(=O)c2ccc(C)cc2)cc1,,4.65 µM (active)
Cc1ccc(C(=O)Nc2c(C(=O)NCc3ccc(Cl)cc3)sc3nc(C)cc(C)c23)cc1,-89.8%,
COc1ccc(OCc2nc3c4c(-c5ccccc5)c(-c5ccccc5)oc4ncn3n2)cc1,3.1%,
CCCCCn1c(=N)n(CC(O)COc2cccc(C)c2)c2ccccc21 (stereo not drawn),,5.85 µM (active)
Cc1ccccc1C(=O)N1CCN(CCc2ccccn2)CC1,-26.5%,
Cc1ccc(S(=O)(=O)c2nc(-c3ccco3)oc2SC(C)c2ccccc2)cc1 (stereo not drawn),-7.74%,
COc1ccc2nc(NC(=O)c3nc(S(=O)(=O)Cc4ccccc4F)ncc3Cl)sc2c1,-106%,
CC(C)Cc1ccc(S(=O)(=O)N2CCC(c3ccncc3)CC2)cc1,,4.65 µM (active)
CCCC(=O)OC1=CN(Cc2ccccc2)S(=O)(=O)c2ccccc21,-27.1%,
CCOC(=O)c1c(NC(=O)c2nc(S(C)(=O)=O)ncc2Cl)sc(C(C)=O)c1C,,4.14 µM (active)
CC(C)CCNC(=O)c1cccc(Nc2nc3ccccc3n3nnnc23)c1,-88.5%,
CCC1CCc2nc3sc(C(=O)Nc4cccc(F)c4)c(N)c3cc2C1 (stereo not drawn),,5.21 µM (active)

SMILES,"activity change, negative = inhibition",Potency
COc1ccc(N2CC(c3nc(-c4cc(OC)c(OC)c(OC)c4)no3)CC2=O)cc1Cl (stereo not drawn),5.08%,
CCc1ccc(-n2c(=O)c3c4c(sc3n(CC(=O)c3ccc(F)cc3)c2=O)CCC4)cc1,-153%,
CN(c1ccccc1)S(=O)(=O)c1ccc(NC(=O)c2nc(S(C)(=O)=O)ncc2Cl)cc1,,1.47 µM (active)
CCCc1oc2ccc(NS(=O)(=O)c3ccc(OCC)cc3)cc2c1C(=O)OCC,,4.14 µM (active)
Cc1cccc(C(=O)Nc2c3c(nn2-c2ccc(Cl)cc2)CS(=O)(=O)C3)c1,12.6%,
Cc1cc(C)cc(Nc2cc(C(=O)NCCCN(C)C3CCCCC3)c3ccccc3n2)c1,-88.5%,
COc1ccccc1C(=O)Nc1ccc2nc(N3CCC(C)CC3)cc(C)c2c1,-19.9%,
FC(F)(F)c1cccc(Nc2nc3nonc3nc2Nc2ccc(Cl)cc2)c1,,1.65 µM (active)
CN1CCC(Nc2ncc3ncnc(Nc4ccc(F)c(Cl)c4)c3n2)CC1,-95%,
Cc1nn(CCCC(=O)NCc2cccc(Cl)c2)c(=O)c2c1sc1ccccc12,-2.73%,
Cc1ccccc1CN1C(=O)C(O)(CC(=O)c2cccc(Br)c2)c2ccccc21 (stereo not drawn),-20%,
CCCC1=Nc2cc(C(=O)NC3CCCC3)ccc2Sc2ccc(C)cc21,,1.17 µM (active)
O=C(CCOc1ccccc1)N(Cc1cccnc1)c1nc2c(F)cccc2s1,,11.7 µM (active)
COc1ccc(OC)c(C(=O)CC2(O)C(=O)N(Cc3ccccc3C)c3ccccc32)c1 (stereo not drawn),,2.61 µM (active)
COc1ccc(Nc2cc(C)nc(-n3nc(C)cc3C)n2)cc1Cl,,0.147 µM (active)
CCCCS(=O)(=O)c1nc(-c2ccc(Br)cc2)cc(-c2ccccc2)c1C#N,,6.56 µM (active)
Cc1nn(C(C)C(=O)NC2CCCCC2)c(=O)c2c1sc1ccccc12 (stereo not drawn),-2.94%,
O=C(CC1(O)C(=O)N(CCc2ccccc2)c2ccc(Br)cc21)c1ccccc1O (stereo not drawn),,6.56 µM (active)
CCc1ccc(S(=O)(=O)N(C(=O)c2ccncc2)c2ccc3oc(C)c(C(=O)OC)c3c2)cc1,,11.7 µM (active)
